Sm TGR inh = blocks Schistosoma mansoni thioredoxin glutathione reductase; AID 485364; purified TGR, DTNB reduction, TNB absorbance 405 nm; actives 3% (n = 360,000); Potency, µM (doses to about 114 µM), without a hit: top-dose activity change, negative = inhibition, actives largely listed as inhibitors; Q962Y6; active means well fitted inhibition curve with a large enough effect; inconclusive means small, poorly fitted or top-dose-only effect; inactive means no such curve, though single readings can be large or run the other way; further: on the % scale 0 is the no-effect control and ±100 the full control effect; nearly all actives have a fitted effect of over 60% in size
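First, TGR (20 nM dispensed) and NADPH were mixed with compound. Second, a 15 min room-temperature incubation followed. Third, further NADPH and then DTNB were added to start the reaction. Finally, TNB absorbance was monitored kinetically.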
SARS PLP yeast = blocks SARS-CoV papain-like protease in a yeast assay. actives 0.19% (n = 330,000). S. cerevisiae expressing SARS-CoV PLpro, growth rescue. Potency, µM (doses to about 32.9 µM), for the others: at the top dose activity, positive = growth rescue, hits mostly activators; calls by dose curve; further: 0% is about no effect; nearly all actives have a fitted effect of over 55% in size
* hit, by the source's call; ? = inconclusive; . = no result shown; ! = not confirmed by another sample. Sampled rows, rich in hits. Any-hit rate of the full collection: about 3%. Potency means the concentration at half of the fitted maximal effect.

SMILES	Sm TGR inh	SARS PLP yeast
C=CCOC(=O)C1=C(C)NC(=O)NC1c1ccc(N(C)C)cc1 (centres undefined)	44.7µM*	1.0%
C#CCOCCOCCOCCNc1nc(N2CCN(C(=O)[C@H](CCC(=O)O)n3cc(C(N)Cc4ccc(O)cc4)nn3)CC2)nc(N2CCN(C(=O)[C@H](CCC(=O)O)n3cc(C(N)[C@H](C)CC)nn3)CC2)n1 (some centres undefined)	?	0.0%
Cc1ccc(-n2c3c(c(=O)[nH]c2=O)C(NC(=O)C(C)(C)C)(C(F)(F)F)C(=O)N3)cc1 (centres undefined)	2.1%	.
CCn1cc(C(=O)OCC(=O)Nc2cccc(C(C)=O)c2)c(=O)c2ccc(C)nc21	-1.9%	.
O=C(Cc1ccc(Cl)cc1)Nc1ccc(NC(=O)c2ccccc2)cc1	-5.2%	4.6%
CCN(c1cc(C)cc(C)c1)S(=O)(=O)c1nnc(NC(=O)c2ccco2)s1	?	-1.8%
Cc1[nH]c2ccccc2c1/C=N/NC(=O)c1ccccc1	-1.9%	-0.8%
COc1ccc(/C(O)=C2\C(=O)C(=O)N(Cc3ccco3)C2c2cc(OC)ccc2OC)cc1 (centres undefined)	4.8%	1.0%
Cc1cc2c(N)cccc2nn1	25.1µM*	6.3%
Cc1cccc(CN2C(=O)CC(c3ccc(Cl)cc3)c3c(C)nn(-c4nc(C)cc(C)n4)c32)c1 (centres undefined)	-0.4%	.
CCn1cc(C(=O)N2CCN(c3cccc(Cl)c3)CC2)c(=O)c2cc(S(=O)(=O)N3CCC(C)CC3)ccc21	-2.9%	.
O=C(COC(=O)c1cc2ccccc2cc1O)NC(=O)NCc1ccco1	44.7µM*	0.2%
CCOC(=O)C1CCCN(c2c(N3CCC(N4CCCCC4)CC3)c(=O)c2=O)C1 (centres undefined)	89.1µM*	-3.1%
Cc1cc(=S)cc(C)n1CCCO	1.78µM*	12.1%
O=C(NCc1ccco1)/C(=C/C=C/c1ccccc1)NC(=O)c1ccco1	25.1µM*	-1.8%
Cc1ccc([C@@H]2C3COCC=C3C(C#N)=C(N)C2(C#N)C#N)o1 (some centres undefined)	35.5µM*	0.6%
COc1cccc(CCc2nnc(CCC(=O)NCCc3cccc(C)n3)o2)c1	-13.7%	-0.2%
Cc1ccccc1N1C(=O)/C(=C/c2ccco2)C(=O)NC1=S	44.7µM*	0.0%
CC(C)(C)NC(=O)C(c1ccncc1)N(C(=O)Cn1nnc(-c2cccs2)n1)C1CCCCC1 (centres undefined)	-19.8%	2.4%
COc1cc(OC)cc(C(=O)OCC(=O)NCc2ccco2)c1	?	3.5%
Cc1cccc(NC(=O)c2sc3ncnc(N(C)C4CCCCC4)c3c2C)c1C	5.7%	.
CCCCNC(=O)Cn1ncc2c(C)n(Cc3cccc(Cl)c3)c(C)c2c1=O	11.9%	.
Cc1ccc(-n2ncc(C(=O)NCc3ccccc3C)c2-n2cccc2)cc1	-0.2%	.
CCOC(=O)c1ccccc1NC(=O)CCc1c(C)nc2ncnn2c1C	0.8%	.
CCN(CC)C(=O)c1sc2c(c1C)c(=O)n(-c1ccccc1)c(=O)n2Cc1c(C)cc(C)cc1C	-5.2%	.
SMILES	Sm TGR inh	SARS PLP yeast
CCN1C(=O)CC(N2CCOCC2)C1=O (centres undefined)	-10.0%	-3.3%
CCOc1ccc(NC(=O)CSc2ncc(S(=O)(=O)c3ccc(F)c(C)c3)c(=O)[nH]2)cc1	-4.7%	.
CCC(=O)n1nc(-c2ccco2)nc1SCc1ccccc1	8.91µM*	-10.8%
O=C(O)CCc1ccc(-c2ccc(Cl)cc2)n1CC(=O)O	44.7µM*	-6.4%
Cc1ccc(-c2nc3ccccn3c2Nc2ccc3c(c2)OCCO3)o1	-12.8%	.
Cc1cc(C)cc(OC(C)C(=O)Nc2nonc2-c2ccc(Br)cc2)c1 (centres undefined)	-4.5%	.
Cc1cccc(N2C(=O)CS(=O)(=O)C23C(=O)N(Cc2c(F)cccc2Cl)c2ccccc23)c1 (centres undefined)	-0.1%	.
O=C1NCCCc2c1oc1cc(Br)c(O)c(Br)c21	-23.2%	3.1%
COc1ccc(-c2[nH]c(-c3ccc(O)cc3)nc2-c2ccccc2)cc1	-8.9%	.
CCc1ccc(-n2nc(C)c3c(C(=O)Nc4cc(C)c(Cl)cc4OC)cc(C)nc32)cc1	7.2%	.
O=C(c1cnn(-c2cccc(F)c2)c1-n1cccc1)N1CCN(c2ccccc2F)CC1	9.7%	.
O=C(N[C@@H](Cc1ccccc1)C(=O)O)c1ccncc1	-33.1%	0.8%
O=C(CSc1ccc(-c2ccco2)nn1)c1ccccc1	8.91µM*	-6.1%
O=S(=O)(c1ccccc1)c1cc(O)ccc1O	28.2µM*	5.6%
CN(C)S(=O)(=O)c1cccc(NC(=S)NCc2ccco2)c1	35.5µM*	2.5%
O=C(O)c1ccc(/C=C2\SC(=S)N(Nc3ccccc3)C2=O)cc1	3.16µM*	-1.6%
CCOC(=O)c1c(C)[nH]c(CCC(=O)Nc2ccc(C)c(F)c2)c1C	14.4%	.
O=C(O)c1cc(-c2ccco2)nc2cc3ccccc3cc12	2.24µM*	1.2%
Cc1cccc(C(=O)Nc2nnc(S(=O)(=O)N(C)Cc3ccco3)s2)c1	7.94µM*!	-1.9%
CN1C(=O)N(CC(=O)N2CCN(S(=O)(=O)c3ccc(Cl)s3)CC2)C(=O)C12CCCCC2	44.7µM*	3.9%
COC(=O)c1ccccc1NC(=O)c1nc(S(=O)(=O)Cc2ccccc2)ncc1Cl	2.82µM*	-7.2%
COc1cc(C(=O)Nc2ccccc2OCc2cc(=O)n3c(C)csc3n2)cc(OC)c1OC	-3.0%	.
CCCCCn1c(=N)c(S(=O)(=O)c2ccccc2)cc2c(=O)n3ccccc3nc21	0.6%	.
Cc1ccc(CN(C)C(=O)c2ccc(S(=O)(=O)N(C)c3ccccc3)cc2)o1	11.2µM*	-9.5%
Cc1ccc(NNC(=O)c2ccno2)cc1C	50.1µM*	-4.1%
SMILES	Sm TGR inh	SARS PLP yeast
CCN(CC)S(=O)(=O)c1ccc(NC(=O)c2c(C)oc3ncnc(N4CCOCC4)c23)cc1	-3.1%	.
O=C(Nc1ccc(F)cc1)c1ccc(-n2cncn2)c([N+](=O)[O-])c1	-12.6%	-0.6%
CCS(=O)(=O)c1ncc(Cl)c(C(=O)NCc2ccccc2)n1	31.6µM*	.
CCOc1cc(/C=C2/NC(=O)N(Cc3ccccc3F)C2=O)ccc1O	?	4.6%
COc1ccc(OC)c(CCNC(=O)C(C)n2c(C)c3cnn(-c4ccccc4)c(=O)c3c2C)c1 (centres undefined)	3.4%	.
Cc1ccc(-c2noc(CNC(=O)c3ccc(C)c(Cl)c3)n2)cc1	0.8%	.
Cc1c(C(=O)N(C)c2cccc(C(F)(F)F)c2)sc2nc3n(c(=O)c12)CCCCC3	10µM*	.
COc1cccc(/C=N/NC(=O)Cn2nc(C)c([N+](=O)[O-])c2C)c1O	-18.5%	15.5%
CCN(CC)CCOC(=O)c1ccc(NC(=O)Cn2ncc3c([nH]c4ccc(C)cc43)c2=O)cc1	-1.5%	.
CC1CCc2onc(C(=O)N3CCN(c4ccccc4)CC3)c2C1 (centres undefined)	8.9%	.
O=C(Nc1cc(-c2ccc(Cl)cc2)no1)c1ccc(F)cc1	6.3%	.

Assay outcomes: PubChem BioAssay, National Center for Advancing Translational Sciences (NCATS)
